According to PubChem BioAssay:
Calls of active or inactive are those of the source.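 How the source made its calls, unless noted: active means inhibition above 20% together with a positive visual image hit; inconclusive means visual image hit but inhibition not above 20%; inactive means no visual image hit.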

Tests used:
[1] = inhibitors of TNFa-induced NFkB p65 translocation, primary screen, imaging, HUVEC, MLSMR starter and 10KST1 sets (AID 438); details: HUVEC TNFa-induced p65 nuclear translocation; cell count: measured here: nuclei count (cytotoxicity indicator), at 2.08 µM; inhibition: at 2 µM, stronger effect = higher value, 0% TNFa-plus-vehicle, 100% no-TNFa wells;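 further: compound added about 3h40 before a 20 min TNFalpha stimulation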;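 on inhibition: signal is the nuclear over cytoplasmic p65 intensity ratio per well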
[2] = inhibitors of mutant huntingtin aggregation, primary screen, imaging, exon1htt(103Q)mCFP cells, high-content imaging (AID 483;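 active means visual image review flags a hit and inhibition of aggregation exceeds 20%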;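 further: compound exposure lasted 3 days before fixation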;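 on nuclei count: percent of the per-plate median nuclei count of sample wells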); details: exon1htt(103Q)mCFP cell line, aggregate imaging, at 2 µM; inhibition of aggregation: stronger effect = higher value; nuclei count: measured here: cell count, toxicity
[3] = inhibitors of E-selectin induction by TNFa, primary screen, imaging, HUVEC, immunofluorescence, MLSMR starter and 10KST1 sets (AID 487;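 active means visually confirmed hit in the image check and inhibition above 20%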;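 on inhibition: signal is fraction of cell area covered by stained E-selectin grains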;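 on nuclei count: 100% = median nuclei count of all wells on the same plate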); details: HUVEC TNFalpha-induced E-selectin immunofluorescence imaging, at 2 µM; inhibition: stronger effect = higher value; nuclei count: measured here: cell number, toxicity
[4] = target: Voltage-gated potassium channel subunit beta-2 (Rattus norvegicus) (UniProt P62483); assay: KvBeta enzyme negative modulators, primary screen, biochemical, NADPH fluorescence (AID 622;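 active means fluorescence slope higher than the sample average by over 3 SD, cut at about -0.22 in these data, passing the limit was not always enough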;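 further: slope of raw intensity against log time taken from 70 to 1610 s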); details: recombinant KvBeta, 4-cyanobenzaldehyde reduction, at 10 µM, stronger effect = higher value
Chain of Voltage-gated potassium channel subunit beta-2 (Rattus norvegicus) (P62483 whole entry, looked up): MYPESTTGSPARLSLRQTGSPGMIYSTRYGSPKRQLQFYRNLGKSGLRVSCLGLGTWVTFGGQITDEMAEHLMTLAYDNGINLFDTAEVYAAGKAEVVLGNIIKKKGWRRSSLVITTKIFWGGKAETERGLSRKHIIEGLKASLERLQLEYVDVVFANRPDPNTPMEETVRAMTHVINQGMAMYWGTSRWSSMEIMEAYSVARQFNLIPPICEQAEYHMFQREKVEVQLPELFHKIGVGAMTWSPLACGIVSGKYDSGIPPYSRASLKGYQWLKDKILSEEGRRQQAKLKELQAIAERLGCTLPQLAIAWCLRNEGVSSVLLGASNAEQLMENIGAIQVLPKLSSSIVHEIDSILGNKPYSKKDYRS

[5] = target: Voltage-gated potassium channel subunit beta-2 (Rattus norvegicus) (UniProt P62483); assay: KvBeta positive modulators, primary screen, biochemical, NADPH fluorescence (AID 623;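 active means NADPH fluorescence slope more negative than the mean of all samples by about 3 SD, 99.7% confidence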;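 further: fluorescence intensity change per second fitted from 20 to 320 s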); details: Recombinant KvBeta, NADPH fluorescence decrease slope, 10 min; at 10 µM; stronger effect = lower value
[6] = target: Alpha-2C adrenergic receptor (Homo sapiens) (UniProt P18825); assay: modulators of alpha2C/GIRK thallium flux, primary screen, cell-based, HEK293 alpha2C/GIRK1/2 (AID 624;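 active means fluorescence slope after compound addition differing from the mean of all screened samples at 99.7% confidence, in either direction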;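 further: slope of fluorescence ratio to pre-addition baseline per second over 15 to 24 s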); details: thallium flux BTC fluorescence, at 10 µM, actives lie on both sides
Chain of Alpha-2C adrenergic receptor (Homo sapiens) (P18825 whole entry, looked up): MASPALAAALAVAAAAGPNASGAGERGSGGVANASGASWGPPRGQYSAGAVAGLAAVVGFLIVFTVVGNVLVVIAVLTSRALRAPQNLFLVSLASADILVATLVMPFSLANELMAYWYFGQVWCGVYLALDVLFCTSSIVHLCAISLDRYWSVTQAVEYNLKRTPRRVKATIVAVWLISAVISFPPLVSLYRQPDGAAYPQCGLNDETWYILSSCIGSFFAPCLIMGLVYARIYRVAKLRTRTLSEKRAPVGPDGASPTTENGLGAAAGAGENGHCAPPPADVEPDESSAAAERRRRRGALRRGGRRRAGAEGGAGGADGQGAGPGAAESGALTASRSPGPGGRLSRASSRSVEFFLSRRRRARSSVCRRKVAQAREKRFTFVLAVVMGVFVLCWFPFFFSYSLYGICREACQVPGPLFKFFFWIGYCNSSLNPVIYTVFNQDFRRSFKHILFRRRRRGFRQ

[7] = inhibitors of Sendai virus-induced IRF3 signaling, primary screen, TLR/RLR signaling modifier project, cell-based, Sendai virus stimulus, luciferase, 10K MLSCN set (AID 602276;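 active means inhibition at or above 50% at 10 µM; inactive means inhibition below 50%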;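 further: firefly luciferase from ISG56 promoter only with Renilla not read in this screen; 0% = Sendai virus plus DMSO and 100% = medium plus DMSO without virus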); details: HEK293 RL24 IRF3 luciferase reporter, at 10 µM, stronger effect = higher value
[8] = inhibitors of poly I:C-induced TLR3 signaling, primary screen, cell-based, poly I:C stimulus, luciferase, 10K MLSCN set (AID 602277;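 active means inhibition of the reporter signal at or above 50%; inactive means inhibition below 50%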); details: HEK293-TLR3 RL24 IRF3 luciferase reporter, at 10 µM, stronger effect = higher value

| SMILES | cell count [1] | inhibition [1] | inhibition of aggregation [2] | nuclei count [2] [%] | inhibition [3] | nuclei count [3] [%] | fluorescence slope [4] | NADPH fluorescence slope [5] | slope [6] | inhibition [7] | inhibition [8] |
| --- | --- | --- | --- | --- | --- | --- | --- | --- | --- | --- | --- |
| CC(=O)Nc1cccc(NC(=O)c2ccco2)c1 | 286 | 2.5% (inactive) | -7.1% (inactive) | 122 | -72.9% (inactive) | 131 | -0.391 (inactive) | 2.6e-05 (inactive) | 0.00425 (inactive) | 5.39% (inactive) | 26.7% (inactive) |
| CC12CN3CC(C)(CN(C1)C3c1cc(Br)ccc1O)C2=O (stereo not drawn) | 305 | 0% (inactive) | 1.6% (inactive) | 121 | 39% (inactive) | 83.4 | -0.474 (inactive) | -4.6e-06 (inactive) | 0.00402 (inactive) | 3.76% (inactive) | 37.4% (inactive) |
| Cc1ccn2cc(CCNC(=O)CC(C)(C)C)nc2c1 | 316 | 6.4% (inactive) | -9.1% (inactive) | 95.6 | -3.4% (inactive) | 104 | -0.307 (inactive) | -5.9e-05 (inactive) | 0.00588 (inactive) | 3.87% (inactive) | 5.08% (inactive) |
| COc1ccccc1-n1c(C)nnc1SCC(=O)Nc1cccc(C(C)=O)c1 | 388 | 4.3% (inactive) | 3.5% (inactive) | 104 | 52.4% (inactive) | 95.1 | -0.355 (inactive) | -8e-06 (inactive) | 0.00484 (inactive) | 17.5% (inactive) | 13.3% (inactive) |
| CCCn1c(-c2ccc(F)cc2)cnc1SCC(=O)O | 431 | 9.9% (inactive) | -4.3% (inactive) | 106 | -63.4% (inactive) | 106 | -0.622 (inactive) | -3.6e-05 (inactive) | 0.00449 (inactive) | 16.2% (inactive) | 19.8% (inactive) |
| Cc1ccc(-n2nnnc2SCC(=O)Nc2c(C)n(C)n(-c3ccccc3)c2=O)cc1 | 637 | -1.1% (inactive) | 4.2% (inactive) | 91.4 | -18.7% (inactive) | 106 | -0.583 (inactive) | -1.3e-05 (inactive) | 0.00453 (inactive) | -6.61% (inactive) | -12.3% (inactive) |
| Cc1ccc(-n2cnnn2)c2cccnc12 | 658 | -9.3% (inactive) | -7% (inactive) | 104 | -17% (inactive) | 102 | -0.402 (inactive) | -1.4e-05 (inactive) | 0.00333 (inactive) | 5.45% (inactive) | 27.7% (inactive) |
| O=C(Nc1ccccc1)C1=C(O)CC(c2ccoc2)CC1=Nc1ccccc1 (stereo not drawn) | 321 | -2.1% (inactive) | 7.8% (inactive) | 94.4 | -80.4% (inactive) | 121 | -0.422 (inactive) | -5.7e-05 (inactive) | 0.00565 (inactive) | 4% (inactive) | 16.9% (inactive) |
| Cn1c(=O)oc2cc(S(=O)(=O)N3CCN(c4ccccn4)CC3)ccc21 | 826 | 8% (inactive) | 24.1% (inactive) | 116 | -36.5% (inactive) | 117 | -0.577 (inactive) | -4.3e-05 (inactive) | 0.00702 (inactive) | 15% (inactive) | 31.2% (inactive) |
| O=C(COc1ccc(Cl)cc1)NCc1nnc(SCC(=O)Nc2ccc3c(c2)OCCO3)o1 | 375 | 0% (inactive) | 4.2% (inactive) | 99.9 | -9.1% (inactive) | 119 | -0.359 (inactive) | -3.4e-06 (inactive) | 0.00522 (inactive) | -4.54% (inactive) | -2.34% (inactive) |
| O=C(C1CCN(c2nnnn2-c2ccccc2)CC1)N1CCN(c2ccccc2)CC1 | 618 | -33.7% (inactive) | -1.1% (inactive) | 98.3 | -35.9% (inactive) | 112 | -0.602 (inactive) | -5.4e-05 (inactive) | 0.00667 (inactive) | 8.57% (inactive) | 22.4% (inactive) |
| COc1ccccc1CN1CCCC(C(=O)N(C)Cc2ccccc2)C1 (stereo not drawn) | 739 | -3.4% (inactive) | 23.6% (inactive) | 99.1 | -218% (inactive) | 126 | -0.37 (inactive) | -9.6e-06 (inactive) | 0.00506 (inactive) | 7.15% (inactive) | 33.5% (inactive) |
| O=C(Nc1cccnc1)c1ccc2c(c1)OCO2 | 696 | -16.9% (inactive) | 19.5% (inactive) | 80.6 | -9.7% (inactive) | 110 | -0.515 (inactive) | -3.5e-05 (inactive) | 0.00618 (inactive) | -19.3% (inactive) | -49.8% (inactive) |
| Cc1ccc(C)c2[nH]c(=O)c(CN(CCN3CCCC3)C(=O)Nc3cccc(Cl)c3)cc12 | 562 | -4.7% (inactive) | 13.8% (inactive) | 67.7 | -35.9% (inactive) | 94.3 | -0.544 (inactive) | -6.8e-05 (inactive) | 0.00448 (inactive) | -139% (inactive) | 78.9% (active) |
| CC(NC(=O)c1noc2c1CCCCC2)c1ccccc1 (stereo not drawn) | 936 | 6.9% (inactive) | -5% (inactive) | 154 | -24.9% (inactive) | 126 | -0.618 (inactive) | -3.4e-05 (inactive) | 0.00631 (inactive) | -24.9% (inactive) | -53.9% (inactive) |
| O=S(=O)(c1ccccc1)N1CCN(S(=O)(=O)c2ccccc2)C1 | 281 | 5.1% (inactive) | -0.4% (inactive) | 95 | -60.7% (inactive) | 96.4 | -0.337 (inactive) | -5.3e-05 (inactive) | 0.00677 (inactive) | 10.4% (inactive) | 13.2% (inactive) |
| O=C(NC1CCCCC1)c1ccc(S(=O)(=O)N2CCCCC2)cc1 | 392 | 2.1% (inactive) | 5.8% (inactive) | 96.4 | -49.2% (inactive) | 119 | -0.588 (inactive) | 1.4e-05 (inactive) | 0.00499 (inactive) | -18.3% (inactive) | -7.9% (inactive) |
| CCOC(=O)N1CCC(NC(=O)CS(=O)(=O)Cc2nc(-c3ccccc3C)oc2C)CC1 | 699 | -7.5% (inactive) | 2.1% (inactive) | 96.6 | -66.8% (inactive) | 119 | -0.513 (inactive) | -2.7e-05 (inactive) | 0.00671 (inactive) | 9.06% (inactive) | -5.43% (inactive) |
| O=C(c1csc2ccccc12)n1cccn1 | 327 | 5.6% (inactive) | 6% (inactive) | 99.2 | 4.5% (inactive) | 105 | -0.502 (inactive) | -3.1e-05 (inactive) | 0.00494 (inactive) | 19% (inactive) | 21.3% (inactive) |
| COc1ccc(CN(C(=O)c2oc3ccccc3c2C)C2CCS(=O)(=O)C2)cc1 (stereo not drawn) | 592 | 1.7% (inactive) | 7.1% (inactive) | 87.3 | -5.9% (inactive) | 102 | -0.444 (inactive) | 2.9e-05 (inactive) | 0.00692 (inactive) | -2.17% (inactive) | 8.82% (inactive) |
| CCCCCC1CC(CC(=O)O)C(=O)O1 (stereo not drawn) | 230 | -25.6% (inactive) | 20.9% (inactive) | 80.6 | -70.3% (inactive) | 126 | -0.4 (inactive) | -5.4e-05 (inactive) | 0.00366 (inactive) | 7.61% (inactive) | 23.6% (inactive) |
| COc1ccc(OCC(=O)Nc2cccc3ncccc23)cc1 | 629 | -16.2% (inactive) | 31.6% (inactive) | 84.8 | 23.2% (inactive) | 95.6 | -0.622 (inactive) | -5.4e-05 (inactive) | 0.00436 (inactive) | 1.02% (inactive) | -8.12% (inactive) |
| O=C(NCC1CCCO1)C1CCCN(Cc2cnn(-c3ccccc3)c2-n2cccc2)C1 (stereo not drawn) | 292 | 0.8% (inactive) | 5.3% (inactive) | 86.3 | -10.5% (inactive) | 92.7 | -0.39 (inactive) | 3.8e-06 (inactive) | 0.0039 (inactive) | -11.1% (inactive) | -10.8% (inactive) |
| CC(C)CCn1c(=O)c2ccccc2n2c(CN(C)Cc3ccccc3)nnc12 | 486 | -14.2% (inactive) | 0.2% (inactive) | 101 | -78.1% (inactive) | 170 | -0.537 (inactive) | 1.9e-05 (inactive) | 0.00576 (inactive) | 8.18% (inactive) | 26.3% (inactive) |
| COc1cc(S(=O)(=O)N2CCOCC2)ccc1NC(=O)COC(=O)C12CC3CC(CC(C3)C1)C2 | 533 | -24.9% (inactive) | -8.6% (inactive) | 108 | 27.1% (inactive) | 89.4 | -0.258 (inactive) | 2.4e-06 (inactive) | 0.00665 (inactive) | 8.59% (inactive) | 19.8% (inactive) |
| O=C(NC1CC1)C1CCN(c2ccc(S(=O)(=O)N3CCOCC3)cc2)CC1 | 735 | -4.1% (inactive) | -4.3% (inactive) | 110 | -14.8% (inactive) | 101 | -0.476 (inactive) | -5e-06 (inactive) | 0.00268 (inactive) | -7.23% (inactive) | 20.7% (inactive) |
| O=c1sc(Nc2ccccc2)nc2ccsc12 | 323 | -9.8% (inactive) | -0.2% (inactive) | 91.4 | -36.8% (inactive) | 122 | -0.334 (inactive) | -2.1e-05 (inactive) | 0.00308 (inactive) | -17.1% (inactive) | -57.8% (inactive) |
| Cc1noc(C)c1S(=O)(=O)N1CCCC(C(=O)NCCc2ccc(Cl)cc2)C1 (stereo not drawn) | 402 | 7.3% (inactive) | -8.8% (inactive) | 107 | -78.1% (inactive) | 106 | -0.471 (inactive) | -0.000191 (inactive) | 0.00592 (inactive) | 11.6% (inactive) | 7.58% (inactive) |
